Among the test systems are NCI-H23 lung; NCI-H226 lung; NCI-H322M lung; HOP-62 NSCLC; NCI-H460 lung; NCI-H522 lung; A549/ATCC NSCLC; 786-0 renal; COLO 205 colon; DU-145 prostate; K-562 leukemia; MALME-3M melanoma; MDA-MB-231 breast; RXF 393 renal; SF-268 CNS; SF-295 CNS; SF-539 CNS; UACC-257 melanoma; M14 melanoma.
Common to all, as to test: NCI-60 one-dose screen, 48 h (100 = growth as untreated, 0 = no growth, -100 = all killed)
Holding throughout (conditions): 10 µM unless noted

This is part of a sample that, as a whole, favours compounds with a hit. Of some 83,000 tested, about 20% had one in any assay.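 Assay: single dose, 48 h. Readout: percent growth (0 = no net growth; negative = cell death). Active: <10.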 Values without a mark were called inactive. Active and inactive are the calls of the source.

`COc1ccc(-c2nc3cc(C(=O)NC4CCCCC4)ccc3n2C2CCCCC2)cc1`: the growth in the assay on NCI-H23 lung is 92.5%; in the assay with NCI-H226 lung it was 115%; in the assay with NCI-H322M lung it was 85.8%; in the assay with HOP-62 NSCLC it was 101%; in the assay on NCI-H460 lung, 86.2%; with NCI-H522 lung, 73.5%. For the same compound, the growth in the assay on A549/ATCC NSCLC is 89.4%; in the assay with 786-0 renal, 88.3%; with COLO 205 colon, 73.6%; with DU-145 prostate, 99.7%; in the assay on K-562 leukemia, 49.5%; with MALME-3M melanoma, 95.8%. Besides, the growth is 101% in the assay on MDA-MB-231 breast; 100% in the assay on RXF 393 renal; 91.7% with SF-268 CNS; 78.3% with SF-295 CNS; 88% with SF-539 CNS; 104% in the assay on UACC-257 melanoma. Further, the growth in the assay on M14 melanoma is 88.7%.
For the compound `Cn1cc(-c2csc(-c3cn(C)c4ccc(F)cc34)n2)c2cnccc21`, the growth was 75.7% in the assay with NCI-H23 lung; 68.5% with NCI-H226 lung; 21.9% in the assay with NCI-H322M lung; -70.9% (active) with HOP-62 NSCLC; -73.8% (active) in the assay with NCI-H460 lung; -76% (active) with NCI-H522 lung. Also, the growth in the assay on A549/ATCC NSCLC is 1.42% (active); in the assay on 786-0 renal, -91.6% (active); with COLO 205 colon it was -80.1% (active); with DU-145 prostate, -6.44% (active); with K-562 leukemia, -60.3% (active); in the assay with MALME-3M melanoma, -92.5% (active). Further, the growth is -33.1% (active) in the assay on MDA-MB-231 breast; -85.5% (active) in the assay with RXF 393 renal; -60.3% (active) with SF-268 CNS; -81.1% (active) in the assay with SF-295 CNS; -92.5% (active) in the assay with SF-539 CNS; -73.1% (active) with UACC-257 melanoma. The growth in the assay with M14 melanoma is -80% (active).
As to `CC(C)(C)c1ccc(C(=O)Nc2sc3c(c2C#N)CCC(=O)C3)cc1`, the growth was 5.23% (active) in the assay with NCI-H23 lung; 15.4% with NCI-H226 lung; 86.6% in the assay with NCI-H322M lung; 49.7% with HOP-62 NSCLC; 1.59% (active) with NCI-H460 lung; -22.9% (active) with NCI-H522 lung. Besides, the growth in the assay on A549/ATCC NSCLC is 14.4%; in the assay with 786-0 renal, 17.6%; in the assay on COLO 205 colon, -61.8% (active); in the assay with DU-145 prostate, 64.2%; in the assay with K-562 leukemia, 9.48% (active); in the assay on MALME-3M melanoma it was -18.6% (active). Further, the growth is -5.45% (active) in the assay with MDA-MB-231 breast; -29.9% (active) in the assay on RXF 393 renal; 22.4% with SF-268 CNS; 10.3% with SF-295 CNS; -35.6% (active) with SF-539 CNS; 19.8% with UACC-257 melanoma. Also, in the assay with M14 melanoma, the growth was 8.73% (active).
Turning to `O=C(Nc1ccccc1)Nc1ccccc1CNc1nc(Nc2ccc(OCCN3CCCC3)cc2)ncc1Cl`, the growth in the assay with NCI-H23 lung is 68.1%; in the assay with NCI-H226 lung, 89.4%; with NCI-H322M lung it was 91.1%; in the assay with HOP-62 NSCLC, 79.3%; in the assay with NCI-H460 lung, -37.7% (active); in the assay on NCI-H522 lung, 58.6%. Moreover, the growth in the assay on A549/ATCC NSCLC was 59.4%; with 786-0 renal, 9.35% (active); in the assay on COLO 205 colon, 33%; in the assay with DU-145 prostate, 88%; with K-562 leukemia it was 7.08% (active); with MALME-3M melanoma it was 71.2%. Besides, the growth was 41.9% in the assay with MDA-MB-231 breast; 33.7% in the assay with RXF 393 renal; 72.5% in the assay on SF-268 CNS; 73.3% in the assay on SF-295 CNS; 31% in the assay with SF-539 CNS; 75.3% in the assay on UACC-257 melanoma. Besides, the growth in the assay on M14 melanoma is 61.2%.
On to `C=C(C)[C@@H]1CC[C@]2(COCCCNCCCN)CC[C@]3(C)[C@H](CC[C@@H]4[C@@]5(C)CC[C@H](OCCCN)C(C)(C)[C@@H]5CC[C@]43C)[C@@H]12`, for which the growth is -73.2% (active) in the assay with NCI-H23 lung; 45.2% in the assay on NCI-H226 lung; 41.7% in the assay on NCI-H322M lung; -59.1% (active) in the assay with HOP-62 NSCLC; -83% (active) in the assay with NCI-H460 lung; -69.6% (active) in the assay on NCI-H522 lung. Also, the growth was -66.6% (active) in the assay on A549/ATCC NSCLC; -83.6% (active) in the assay on 786-0 renal; -31.1% (active) in the assay with COLO 205 colon; -49.5% (active) with DU-145 prostate; -40% (active) in the assay with K-562 leukemia; -88.1% (active) with MALME-3M melanoma. The growth in the assay with MDA-MB-231 breast is -85.6% (active); with RXF 393 renal, 28.8%; in the assay on SF-268 CNS it was -35% (active); in the assay with SF-295 CNS it was 102%; with SF-539 CNS it was -95.7% (active); in the assay with UACC-257 melanoma it was 13.8%. For the same compound, the growth in the assay with M14 melanoma was -83% (active).
Take `O=c1c(Cc2ccc(F)cc2)cc(-c2ccccc2)nn1C/C(=N/O)c1ccccc1`: the growth in the assay with NCI-H23 lung was 49%; in the assay on NCI-H226 lung, 57.1%; with NCI-H322M lung it was 70%; in the assay with HOP-62 NSCLC it was 62.7%; with NCI-H460 lung, 37.4%; in the assay with NCI-H522 lung, 42.6%. The growth is 24.2% in the assay with A549/ATCC NSCLC; 69.2% in the assay with 786-0 renal; 47.9% in the assay on COLO 205 colon; 79.6% in the assay with DU-145 prostate; 29.2% in the assay on K-562 leukemia; 35.8% in the assay on MALME-3M melanoma. Moreover, the growth with MDA-MB-231 breast is 43.1%; with RXF 393 renal, 28.5%; in the assay on SF-268 CNS it was 52.6%; with SF-295 CNS, 31.9%; in the assay on SF-539 CNS, 81.9%; with UACC-257 melanoma it was 53.8%. The growth with M14 melanoma is 37.5%.
Take `COc1ccc(/C=C\c2cc(OC)c(OC)c(OC)c2)cc1OCC(=O)Nc1nc2ccccc2s1`: the growth is 23.5% in the assay with NCI-H23 lung; 41.7% in the assay on NCI-H226 lung; 61.6% in the assay with NCI-H322M lung; 62.5% with HOP-62 NSCLC; 1.29% (active) in the assay with NCI-H460 lung; -21.8% (active) in the assay with NCI-H522 lung. Moreover, the growth in the assay with A549/ATCC NSCLC is 29.9%; in the assay on 786-0 renal, 51.4%; in the assay with COLO 205 colon it was 6.65% (active); in the assay with DU-145 prostate it was -27.3% (active); with K-562 leukemia, 15.6%; in the assay with MALME-3M melanoma, 49.7%. For the same compound, the growth in the assay on MDA-MB-231 breast was 21.8%; in the assay on RXF 393 renal it was 20.6%; in the assay on SF-268 CNS, 24.1%; with SF-295 CNS, 9.97% (active); in the assay on SF-539 CNS, 11.8%; in the assay with UACC-257 melanoma, 54.4%. In the assay with M14 melanoma, the growth is 27.6%.
Take `O=C1/C(=C/c2ccc(-c3ccc(Cl)cc3)o2)SC(=S)N1CCc1ccc(O)cc1`: the growth is 81.3% with NCI-H23 lung; 84.1% with NCI-H226 lung; 70.3% in the assay with NCI-H322M lung; 46.8% with HOP-62 NSCLC; 9.88% (active) in the assay on NCI-H460 lung; -18.8% (active) in the assay on NCI-H522 lung. Besides, the growth in the assay with A549/ATCC NSCLC was 17.6%; in the assay with 786-0 renal, 60.9%; in the assay on COLO 205 colon it was 16.8%; with DU-145 prostate, 29.1%; with K-562 leukemia, 26.1%; with MALME-3M melanoma it was 76.7%. Besides, the growth in the assay with MDA-MB-231 breast was 75.6%; in the assay on RXF 393 renal, 70%; in the assay with SF-268 CNS, 31.2%; with SF-295 CNS, 104%; in the assay on SF-539 CNS it was 70.9%; in the assay with UACC-257 melanoma, 42%. The growth in the assay with M14 melanoma is 38.2%.
`O=C1C2C(c3cccs3)C=C(c3ccc(Cl)cc3)N2C(=S)N1c1ccccc1` (centres undefined): the growth with NCI-H23 lung was 94.2%; in the assay on NCI-H226 lung, 86.8%; in the assay on NCI-H322M lung it was 102%; in the assay with HOP-62 NSCLC, 101%; in the assay with NCI-H460 lung, 108%; in the assay with NCI-H522 lung, 98.6%. The growth in the assay with A549/ATCC NSCLC was 101%; in the assay on 786-0 renal, 102%; in the assay on COLO 205 colon it was 119%; with DU-145 prostate, 110%; with K-562 leukemia it was 101%; in the assay on MALME-3M melanoma, 115%. Moreover, the growth with MDA-MB-231 breast is 86.3%; with RXF 393 renal, 102%; in the assay on SF-268 CNS it was 96.7%; in the assay with SF-295 CNS it was 104%; with SF-539 CNS, 93%; in the assay on UACC-257 melanoma, 105%. Moreover, in the assay with M14 melanoma, the growth was 101%.
Take `O=C(/C=C/c1ccc(Cl)cc1)c1ccc(Nc2ccnc3cc(Cl)ccc23)cc1`: the growth in the assay with NCI-H23 lung is 71.1%; in the assay with NCI-H226 lung it was 111%; in the assay with NCI-H322M lung, 89.6%; with HOP-62 NSCLC, 72.2%; in the assay with NCI-H460 lung, 133%; in the assay on NCI-H522 lung, 88.3%. For the same compound, the growth in the assay on A549/ATCC NSCLC is 62.7%; with 786-0 renal, 62.8%; in the assay with COLO 205 colon, 107%; with DU-145 prostate, 145%; in the assay on K-562 leukemia, 27.8%; in the assay on MALME-3M melanoma it was 79.9%. Further, the growth with MDA-MB-231 breast was 48.4%; with RXF 393 renal it was -41.4% (active); in the assay with SF-268 CNS, 164%; with SF-295 CNS, 9.54% (active); with SF-539 CNS it was 122%; with UACC-257 melanoma it was 93.4%. Also, the growth in the assay with M14 melanoma is 84.5%.
For the compound `CC(=O)OCCOc1cc(Cl)c(Cl)cc1Cl`, the growth was 97.4% with NCI-H23 lung; 101% in the assay with NCI-H226 lung; 112% in the assay on NCI-H322M lung; 103% in the assay on HOP-62 NSCLC; 109% in the assay with NCI-H460 lung; 86.6% in the assay on NCI-H522 lung. Besides, the growth with A549/ATCC NSCLC was 90.8%; in the assay on 786-0 renal it was 100%; with COLO 205 colon, 121%; in the assay with DU-145 prostate, 105%; with K-562 leukemia it was 102%; in the assay with MALME-3M melanoma it was 114%. Moreover, the growth in the assay on MDA-MB-231 breast was 94.3%; in the assay on RXF 393 renal, 102%; in the assay with SF-268 CNS it was 99.4%; in the assay on SF-295 CNS it was 95%; with SF-539 CNS it was 107%; in the assay with UACC-257 melanoma it was 102%. For the same compound, in the assay on M14 melanoma, the growth was 103%.

Source of the values: PubChem BioAssay (NCI).
